Records with an inconclusive call do not appear. The source made the active and inactive calls. Unless noted, calls follow the shape of the dose curve; as a rule, active = well fitted curve in the direction sought with a large enough effect; inconclusive = small, poorly fitted or top-dose-only effect, or another doubt; inactive = no such curve, though single readings can be large; an effect the other way counts as inactive or inconclusive.
Experiments:
[1] = Confirmation and Secondary Assay for Modulators of Hemoglobin Beta Chain Splicing at IVS2 654 locus (AID 910);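 also: HeLa cells stably carrying EGFP split by mutant beta-globin IVS2-654 intron; % of control where 0% means no effect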
Outline: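 HeLa cells stably expressing EGFP interrupted by β-globin IVS2-654 intron, seeded overnight in Opti-MEM/2% FCS, then treated 2 days at 37 °C. Restored splicing read as total peak GFP intensity per well by laser scanning cytometry (488 nm excitation, 500–520 nm emission); 500 nM antisense PNA as control.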

[2] = Confirmation and Secondary Assay for Modulators of Hemoglobin Beta Chain Splicing at IVS2 705 locus (AID 930);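 also: HeLa cells stably expressing the EGFP-705 splicing reporter; GFP fluorescence per well restored by corrected splicing of the IVS2-705 intron in EGFP; % of control where 0% means no effect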
Outline: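 HeLa IVS2-705 EGFP reporter cells, 500/well, compound 2 d at 37C; correct splicing yields fluorescent EGFP. Control: 500 nM antisense PNA. Read-out: total peak GFP intensity.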

[3] = molecular target: Ubiquitin carboxyl-terminal hydrolase 1 (Homo sapiens) (UniProt O94782); experiment: Inhibitors of USP1/UAF1: Pilot qHTS (AID 504865);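 also: rhodamine fluorescence freed from ubiquitin-rhodamine substrate followed over time; top concentration of the series differs between compounds; % is scaled to controls: 0 for no effect and ±100 for the full control effect; nearly all actives have a fitted effect of over 35% in size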
Chain of Ubiquitin carboxyl-terminal hydrolase 1 (Homo sapiens) (O94782 whole entry, looked up): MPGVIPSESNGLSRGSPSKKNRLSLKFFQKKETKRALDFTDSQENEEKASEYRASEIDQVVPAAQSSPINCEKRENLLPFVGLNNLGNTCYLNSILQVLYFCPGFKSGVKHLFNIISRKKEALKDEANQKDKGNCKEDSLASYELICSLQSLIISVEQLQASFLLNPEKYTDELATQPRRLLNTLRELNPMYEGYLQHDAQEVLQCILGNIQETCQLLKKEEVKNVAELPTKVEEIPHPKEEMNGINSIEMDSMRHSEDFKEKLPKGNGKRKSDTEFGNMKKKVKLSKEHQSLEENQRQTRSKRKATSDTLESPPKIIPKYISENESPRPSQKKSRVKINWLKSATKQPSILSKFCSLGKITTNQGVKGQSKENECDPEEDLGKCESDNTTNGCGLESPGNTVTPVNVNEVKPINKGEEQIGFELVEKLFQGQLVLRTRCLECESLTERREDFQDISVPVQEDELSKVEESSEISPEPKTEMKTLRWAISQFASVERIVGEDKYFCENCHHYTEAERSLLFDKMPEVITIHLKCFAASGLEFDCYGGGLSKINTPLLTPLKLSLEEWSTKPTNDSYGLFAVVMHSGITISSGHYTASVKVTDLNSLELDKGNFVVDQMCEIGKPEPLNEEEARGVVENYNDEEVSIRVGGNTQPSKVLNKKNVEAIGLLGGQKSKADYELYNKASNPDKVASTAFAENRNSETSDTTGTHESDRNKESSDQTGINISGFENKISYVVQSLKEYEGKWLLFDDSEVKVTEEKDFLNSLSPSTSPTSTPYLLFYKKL
Outline: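 USP1/UAF1 complex at 1 nM preincubated 15 min at room temperature with compound, then Ub-Rho substrate added at 150 nM final. Fluorescence (480/540 nm) read kinetically in 50 mM HEPES pH 7.8, 0.5 mM EDTA, 1 mM TCEP, 0.1 mg/ml BSA, 0.01% Tween-20.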

[4] = NCATS anti-infectives library activity on HEK293 viability as a counter-qHTS vs the C. elegans viability qHTS (AID 1745854); also: % is scaled to controls: 0 for no effect and ±100 for the full control effect
Outline: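 HEK293 cells, 1500 per well, exposed 24 hr at 37C in 5% CO2 to compounds in a 1:5 titration, up to 41.7 uM final. Viability read as CellTiter-Glo luminescence after 10 min at room temperature.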

[5] = molecular target: Androgen receptor (Homo sapiens) (UniProt P10275); experiment: qHTS assay for small molecule antagonists of androgen receptor signaling (AID 588516; active = well fitted curve in the direction sought with a large enough effect in the signal ratio, with a control signal flat, not every such curve was filed as active; the % refers to the signal ratio; also: % is scaled to controls: 0 for no effect and ±100 for the full control effect)
Outline: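 AR-UAS-bla GripTite HEK 293 cells (2000/well) treated with compound titrations plus 10 nM R1881 for 16 h at 37C. Beta-lactamase read by CCF4 FRET (460/530 nm); IC50 from Hill fits, normalized to R1881 and DMSO control wells.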

[6] = molecular target: Glucocorticoid receptor (Homo sapiens) (UniProt P04150); experiment: qHTS assay for small molecule agonists of glucocorticoid receptor signaling (AID 588532; active = well fitted curve in the direction sought with a large enough effect in the signal ratio, with a control signal flat; the % refers to the signal ratio;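 also: 100% = dexamethasone at 0.1 µM and 0% = DMSO only wells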); conditions: HeLa MMTV-bla, beta-lactamase ratio, agonist, 18 h; stronger effect = higher value; percent of dexamethasone control, DMSO zero
Chain of Glucocorticoid receptor (Homo sapiens) (P04150 whole entry, looked up): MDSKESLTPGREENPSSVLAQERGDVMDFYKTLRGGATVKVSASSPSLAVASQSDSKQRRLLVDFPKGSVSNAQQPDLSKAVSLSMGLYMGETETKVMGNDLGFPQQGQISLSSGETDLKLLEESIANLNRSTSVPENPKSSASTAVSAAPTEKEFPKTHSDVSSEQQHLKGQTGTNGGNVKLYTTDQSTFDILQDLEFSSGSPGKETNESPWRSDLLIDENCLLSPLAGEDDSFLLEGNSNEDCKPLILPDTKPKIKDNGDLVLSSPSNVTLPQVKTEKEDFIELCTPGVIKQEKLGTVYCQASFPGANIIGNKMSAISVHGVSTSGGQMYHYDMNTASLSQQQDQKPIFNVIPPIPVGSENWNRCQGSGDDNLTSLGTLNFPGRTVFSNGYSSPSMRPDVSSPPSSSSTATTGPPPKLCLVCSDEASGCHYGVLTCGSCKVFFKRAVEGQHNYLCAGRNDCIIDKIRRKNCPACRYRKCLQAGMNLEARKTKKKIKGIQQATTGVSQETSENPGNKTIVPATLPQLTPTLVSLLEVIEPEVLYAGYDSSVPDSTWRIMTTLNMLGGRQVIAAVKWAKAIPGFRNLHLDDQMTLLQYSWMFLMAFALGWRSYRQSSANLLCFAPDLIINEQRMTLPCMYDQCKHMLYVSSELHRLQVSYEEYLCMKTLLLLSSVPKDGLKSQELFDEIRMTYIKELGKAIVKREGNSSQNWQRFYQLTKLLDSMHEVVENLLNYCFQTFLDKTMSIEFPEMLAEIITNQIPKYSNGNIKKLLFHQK
Outline: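 MMTV-bla HeLa beta-lactamase reporter cells in 1% charcoal/dextran FBS medium, compounds up to 92 uM for 18 h at 37 C, CCF4 readout; normalized to 0.1 uM dexamethasone (100%), EC50 and efficacy from Hill fits.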

[7] = qHTS assay for small molecule antagonists of peroxisome proliferator-activated receptor delta signaling (AID 588535; active = well fitted inhibition curve with a large enough effect in the signal ratio, with a control signal flat, not every such curve was filed as active; the % refers to the signal ratio;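 as to max response: cells co-treated with a PPAR-delta agonist as stimulator during compound exposure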); conditions: HEK293T PPARd-UAS-bla, beta-lactamase FRET ratio, 18 h; 460 nm channel
Outline: (§1)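 Cells were seeded at 4000 per well in assay medium containing 2% charcoal/dextran FBS and held 5 hrs at 37 C. Compounds were then added for 18 hrs. CCF4 substrate was applied for 2 hrs at room temperature before fluorescence reading.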

[8] = molecular target: Peroxisome proliferator-activated receptor delta (Homo sapiens) (UniProt Q03181); experiment: as above
Chain of Peroxisome proliferator-activated receptor delta (Homo sapiens) (Q03181 whole entry, looked up): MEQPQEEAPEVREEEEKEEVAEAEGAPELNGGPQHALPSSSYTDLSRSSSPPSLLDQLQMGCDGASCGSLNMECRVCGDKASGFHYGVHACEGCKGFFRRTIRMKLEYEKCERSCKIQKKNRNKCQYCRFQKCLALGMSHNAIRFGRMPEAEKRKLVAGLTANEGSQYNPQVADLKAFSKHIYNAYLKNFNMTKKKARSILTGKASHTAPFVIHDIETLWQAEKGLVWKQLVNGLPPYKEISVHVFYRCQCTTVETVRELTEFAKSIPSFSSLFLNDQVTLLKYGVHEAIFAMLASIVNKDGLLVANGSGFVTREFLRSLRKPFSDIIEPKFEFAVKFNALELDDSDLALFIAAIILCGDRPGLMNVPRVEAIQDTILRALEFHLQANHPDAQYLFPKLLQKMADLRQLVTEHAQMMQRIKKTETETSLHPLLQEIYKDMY
Outline: as §1

[9] = molecular target: Thyroid hormone receptor beta (Homo sapiens) (UniProt P10828); experiment: qHTS assay for small molecule agonists of thyroid hormone receptor beta signaling (AID 588545; calls by dose curve;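 also: 0% = DMSO only and 100% = 10 nM T3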)
Chain of Thyroid hormone receptor beta (Homo sapiens) (P10828 whole entry, looked up): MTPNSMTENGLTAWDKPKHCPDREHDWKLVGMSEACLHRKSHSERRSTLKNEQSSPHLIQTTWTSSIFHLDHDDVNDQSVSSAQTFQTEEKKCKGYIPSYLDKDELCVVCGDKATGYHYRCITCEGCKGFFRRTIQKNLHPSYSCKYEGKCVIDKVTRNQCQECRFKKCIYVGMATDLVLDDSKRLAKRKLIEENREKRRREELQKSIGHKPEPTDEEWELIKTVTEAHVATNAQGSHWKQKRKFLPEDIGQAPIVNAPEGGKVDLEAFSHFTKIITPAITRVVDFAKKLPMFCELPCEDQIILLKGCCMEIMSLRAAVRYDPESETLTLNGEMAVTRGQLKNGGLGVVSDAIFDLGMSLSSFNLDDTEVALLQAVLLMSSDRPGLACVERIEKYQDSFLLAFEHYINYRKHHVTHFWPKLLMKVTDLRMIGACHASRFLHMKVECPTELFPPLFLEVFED
Outline: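 TR-UAS-bla GripTite HEK 293 cells (2500/well, medium with 2% charcoal/dextran FBS) were treated in agonist mode for 18 h at 37 C, titrated. Beta-lactamase was read by CCF4 ratio after 2 h; normalized to 10 nM T3 (100%) and DMSO, Hill-fitted for EC50 and efficacy.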

[10] = qHTS assay for small molecule agonists of the antioxidant response element (ARE) signaling pathway (AID 651741; active = well fitted activation curve with a large enough effect in the signal ratio; the % refers to the signal ratio; also: potency is read from the fitted curve at half-maximal effect)
Outline: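 HepG2 ARE-bla cells plated at 2,000 cells/well and incubated 5 h at 37 C/5% CO2 received 23 nL compound in DMSO. After 16 h at 37 C, LiveBLAzer B/G FRET substrate was applied for 2 h at room temperature and fluorescence read.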

[11] = qHTS assay for small molecule activators of the p53 signaling pathway (AID 651743; active = well fitted activation curve with a large enough effect in the signal ratio, not every such curve was filed as active; the % refers to the signal ratio; also: % of control where 0% means no effect); conditions: HCT-116 p53RE-bla, beta-lactamase FRET ratio, 16 h; activation: stronger effect = higher value
Outline: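 HCT-116 p53RE-bla, 4,000 cells/well; 5 h settle; cpd/DMSO 16 h, 37 C; LiveBLAzer B/G 2 h RT; fluorescence intensity.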

[12] = molecular target: Peroxisome proliferator-activated receptor alpha (Homo sapiens) (UniProt Q07869); experiment: qHTS assay for small molecule agonists of the peroxisome proliferator-activated receptor alpha (PPARalpha) signaling pathway (AID 651778); conditions: PathHunter PPARalpha complementation, chemiluminescence, 6 h; max response: stronger effect = higher value; also: % of control where 0% means no effect
Chain of Peroxisome proliferator-activated receptor alpha (Homo sapiens) (Q07869 whole entry, looked up, the tested form may be a part): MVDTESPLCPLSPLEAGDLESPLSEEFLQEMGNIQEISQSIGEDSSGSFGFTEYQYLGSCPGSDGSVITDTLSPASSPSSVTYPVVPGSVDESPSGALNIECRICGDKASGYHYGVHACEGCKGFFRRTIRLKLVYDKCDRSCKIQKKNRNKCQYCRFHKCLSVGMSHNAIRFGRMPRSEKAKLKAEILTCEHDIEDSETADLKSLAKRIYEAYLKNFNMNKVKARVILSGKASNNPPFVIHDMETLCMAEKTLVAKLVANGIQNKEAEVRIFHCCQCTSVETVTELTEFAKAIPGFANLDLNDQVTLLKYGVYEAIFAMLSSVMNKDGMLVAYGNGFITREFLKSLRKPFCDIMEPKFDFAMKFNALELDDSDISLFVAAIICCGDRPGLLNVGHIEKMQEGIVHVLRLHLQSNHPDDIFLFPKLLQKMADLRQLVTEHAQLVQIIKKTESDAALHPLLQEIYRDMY
Outline: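 Enzyme-fragment complementation assay in which ligand-bound PPARalpha translocates and forms an active enzyme that generates chemiluminescence. Cells were plated overnight, exposed to compound for 6 hr at 37 C, and then given detection reagent for 60 min at room temperature.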

[13] = qHTS assay for cell viability of the p53RE-bla HCT-116 cell line (AID 743292); also: % is scaled to controls: 0 for no effect and ±100 for the full control effect; nearly all actives have a fitted effect of over 55% in size
Outline: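 Compound-exposed HCT-116 (p53RE-bla) cells, 4,000 per well, were kept 16 h at 37 C following a 5 h preincubation. Cell number was estimated from total ATP by CellTiter-Glo luminescence read after 30 min at room temperature.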

[14] = molecular target: Nuclear receptor subfamily 1 group I member 2 (Rattus norvegicus) (UniProt Q9R1A7); experiment: qHTS assay for small molecule activators of the rat pregnane X receptor (rPXR) signaling pathway (AID 651751; call rule not given here; also: 0% is about no effect); conditions: rPXR reporter cells, luciferase (One-Glo), 24 h
Chain of Nuclear receptor subfamily 1 group I member 2 (Rattus norvegicus) (Q9R1A7 whole entry, looked up): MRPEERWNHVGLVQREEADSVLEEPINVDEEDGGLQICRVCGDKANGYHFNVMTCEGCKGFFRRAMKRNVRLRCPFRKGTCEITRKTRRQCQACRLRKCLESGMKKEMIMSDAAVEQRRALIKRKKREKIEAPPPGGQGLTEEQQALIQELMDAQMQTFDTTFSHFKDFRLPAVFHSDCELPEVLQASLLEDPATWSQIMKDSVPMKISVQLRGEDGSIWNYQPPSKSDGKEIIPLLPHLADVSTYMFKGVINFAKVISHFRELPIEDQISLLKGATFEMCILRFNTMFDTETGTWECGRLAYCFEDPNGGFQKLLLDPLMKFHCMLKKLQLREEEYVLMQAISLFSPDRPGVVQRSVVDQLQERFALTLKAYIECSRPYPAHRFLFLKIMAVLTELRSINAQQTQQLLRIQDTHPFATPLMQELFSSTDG

[15] = NCATS anti-infectives library activity on the primary C. elegans qHTS viability assay (AID 1745855; calls by dose curve; also: potency is read from the fitted curve at half-maximal effect)
Outline: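 Viability is taken from GFP fluorescence of PE254-GFP-FLuc C. elegans imaged by laser cytometry over 7 days. Ten L1 worms per well grow at 21 °C on TOP10 E. coli capsules with titrated compound; levamisole marks toxicity.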

[16] = molecular target: Glutathione peroxidase 1 (Homo sapiens) (UniProt P07203); experiment: Primary qHTS Assay for Inhibitors of Recombinant Selenoprotein Glutathione Peroxidase 1 (GPX1) (AID 1845191); also: nearly all actives have a fitted effect of over 65% in size
Chain of Glutathione peroxidase 1 (Homo sapiens) (P07203 whole entry, looked up): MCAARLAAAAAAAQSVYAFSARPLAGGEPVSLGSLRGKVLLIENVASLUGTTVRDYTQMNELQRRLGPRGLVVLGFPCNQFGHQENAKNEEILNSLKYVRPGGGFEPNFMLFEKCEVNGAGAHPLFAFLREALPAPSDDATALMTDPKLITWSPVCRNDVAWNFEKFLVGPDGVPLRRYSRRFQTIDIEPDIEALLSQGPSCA
Outline: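 GR-coupled assay: compounds preincubated 30 min at room temperature with GPX1, then reaction started with CHP; final 10 nM GPX1, 1 mM GSH, 0.5 mM CHP, 0.5 mM NADPH, 100 nM GR, 0.01% BSA, pH 7.5 Tris buffer. NADPH fluorescence (340/450 nm) read at 0 and 15 min.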

[17] = molecular target: Phospholipid hydroperoxide glutathione peroxidase GPX4 (Homo sapiens) (UniProt P36969); experiment: Primary qHTS Assay for Inhibitors of Recombinant Selenoprotein Glutathione Peroxidase 4 (GPX4) (AID 1845192); also: % is scaled to controls: 0 for no effect and ±100 for the full control effect; nearly all actives have a fitted effect of over 65% in size
Chain of Phospholipid hydroperoxide glutathione peroxidase GPX4 (Homo sapiens) (P36969 whole entry, looked up): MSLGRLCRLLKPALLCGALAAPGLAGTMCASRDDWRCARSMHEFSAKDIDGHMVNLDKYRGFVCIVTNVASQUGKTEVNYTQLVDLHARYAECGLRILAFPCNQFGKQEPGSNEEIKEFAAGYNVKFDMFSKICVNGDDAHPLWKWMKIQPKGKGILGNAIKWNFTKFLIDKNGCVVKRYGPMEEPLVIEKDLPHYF
Outline: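 GR-coupled assay: recombinant GPX4 preincubated 30 min with compound at room temperature; final 200 nM GPX4, 1 mM GSH, 0.5 mM cumene hydroperoxide, 0.5 mM NADPH, 100 nM GR, 0.01% BSA, pH 7.5 Tris. NADPH fluorescence (340/450 nm) read at 0 and 15 min.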

[18] = molecular target: Lysosomal acid glucosylceramidase (Homo sapiens) (UniProt P04062); experiment: Glucocerebrosidase-p2 (AID 348; in the data active = potency below about 10 µM; also: potency is read from the fitted curve at half-maximal effect); conditions: purified GBA, blue fluorogenic substrate, 40 min
Outline: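 Compounds titrated from 0.6 nM upwards against 0.2 nM enzyme in pH 5.9 citric acid/KH2PO4, taurocholate, tween-20; blue fluorogenic substrate 80 uM, 40 min room temperature, stopped and read Ex 365/Em 440 for AC50.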

[19] = AP1 Signaling Pathway (AID 357; active = well fitted curve in either direction with a large enough effect, not every such curve was filed as active; also: % is scaled to controls: 0 for no effect and ±100 for the full control effect); conditions: ME-180 (cervical carcinoma) AP-1-bla reporter, EGF-induced, beta-lactamase ratio, 5 h; at 7.69 µM (top of the series) unless noted
Outline: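 AP-1-bla ME-180 cells with beta-lactamase reporter under AP-1 response element, stimulated with EC50 EGF; compounds titrated, 5 hours at 37 degrees Celsius. CCF4 read at 460/530 nm ratio; positive and negative modulators judged by AC50.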

[20] = molecular target: Cytochrome P450 1A2 (Homo sapiens) (UniProt P05177); experiment: p450-cyp1a2 (AID 410; calls by dose curve; also: potency is read from the fitted curve at half-maximal effect)
Chain of Cytochrome P450 1A2 (Homo sapiens) (P05177 whole entry, looked up): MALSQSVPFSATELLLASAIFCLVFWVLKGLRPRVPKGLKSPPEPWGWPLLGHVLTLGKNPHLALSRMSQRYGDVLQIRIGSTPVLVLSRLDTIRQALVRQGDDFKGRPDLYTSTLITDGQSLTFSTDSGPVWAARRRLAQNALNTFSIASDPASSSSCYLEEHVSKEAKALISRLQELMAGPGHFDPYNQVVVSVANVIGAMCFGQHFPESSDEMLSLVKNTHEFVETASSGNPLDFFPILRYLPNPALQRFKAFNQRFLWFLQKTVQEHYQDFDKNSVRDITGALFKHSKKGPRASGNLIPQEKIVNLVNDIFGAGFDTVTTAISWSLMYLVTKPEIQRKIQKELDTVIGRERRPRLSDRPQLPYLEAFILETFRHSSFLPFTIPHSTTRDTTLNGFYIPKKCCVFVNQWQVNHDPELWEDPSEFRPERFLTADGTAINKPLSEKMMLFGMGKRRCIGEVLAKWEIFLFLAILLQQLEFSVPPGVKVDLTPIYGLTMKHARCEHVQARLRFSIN
Outline: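 Human CYP1A2 (20nM) demethylated Luciferin-ME at its Km (100uM) in 100mM KPO4. After 10 min compound preincubation, NADPH regeneration ran the reaction 60 min at room temperature. Luciferin was read by luminescence, normalized to 57 uM furafylline.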

[21] = Stat Signaling Pathway (AID 446; active = well fitted curve in either direction with a large enough effect, not every such curve was filed as active;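 also: ME-180 cervical cancer cells given 40 pM IL-6 alongside compound; SIE-controlled beta-lactamase reporter measured as 460/530 nm FRET emission ratio; % is scaled to controls: 0 for no effect and ±100 for the full control effect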)
Outline: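 IL-6/STAT signaling read in ME-180 cells via an SIE beta-lactamase reporter. Stimulus was 40 pM IL-6 (its AC50) for 5 hrs, so both activation and inhibition register.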

[22] = molecular target: Glucocorticoid receptor (Homo sapiens) (UniProt P04150); experiment: GR-GFP Redistribution (AID 450;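 active = compounds whose dose series gives a full or clear partial fitted curve of increased nuclear translocation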; also: potency is read from the fitted curve at half-maximal effect); conditions: U2OS GR-GFP nuclear translocation, laser cytometry, 2 h
[23] = molecular target: 3',5'-cyclic-AMP phosphodiesterase 4B (Homo sapiens) (UniProt Q07343); experiment: qHTS Assay for Inhibitors of PDE-IV (AID 607; active = well fitted activation curve with a large enough effect in the main read-out, with a control signal flat, not every such curve was filed as active; also: % of control where 0% means no effect)
Outline: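 Live HEK293 cells with a modified cyclic nucleotide-gated (CNG) channel report intracellular cAMP via membrane-potential dye fluorescence (ex 535/em 590 nm). Endogenous PDE-IV was targeted. Compounds were tested at up to 22.9 uM final; RO 20-1724 100 uM served as control.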

[24] = molecular target: Cytochrome P450 3A4 (Homo sapiens) (UniProt P08684); experiment: qHTS Assay for Activators of Cytochrome P450 3A4 (AID 885); also: nearly all actives have a fitted effect of over 65% in size
Outline: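 Quantitative HTS format: compounds preincubated with 20nM human CYP3A4 and Luciferin-PPXE substrate at KM, reaction started by NADPH regeneration, stopped after 60 min, luciferase luminescence read 20 min later.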

[25] = molecular target: Dual specificity protein kinase CLK4 (Homo sapiens) (UniProt Q9HAZ1); experiment: qHTS Assay for Inhibitors of CDC-like Kinase 4 (Kinase-Glo Assay) (AID 1770); also: % is scaled to controls: 0 for no effect and ±100 for the full control effect; nearly all actives have a fitted effect of over 65% in size
Chain of Dual specificity protein kinase CLK4 (Homo sapiens) (Q9HAZ1 whole entry, looked up): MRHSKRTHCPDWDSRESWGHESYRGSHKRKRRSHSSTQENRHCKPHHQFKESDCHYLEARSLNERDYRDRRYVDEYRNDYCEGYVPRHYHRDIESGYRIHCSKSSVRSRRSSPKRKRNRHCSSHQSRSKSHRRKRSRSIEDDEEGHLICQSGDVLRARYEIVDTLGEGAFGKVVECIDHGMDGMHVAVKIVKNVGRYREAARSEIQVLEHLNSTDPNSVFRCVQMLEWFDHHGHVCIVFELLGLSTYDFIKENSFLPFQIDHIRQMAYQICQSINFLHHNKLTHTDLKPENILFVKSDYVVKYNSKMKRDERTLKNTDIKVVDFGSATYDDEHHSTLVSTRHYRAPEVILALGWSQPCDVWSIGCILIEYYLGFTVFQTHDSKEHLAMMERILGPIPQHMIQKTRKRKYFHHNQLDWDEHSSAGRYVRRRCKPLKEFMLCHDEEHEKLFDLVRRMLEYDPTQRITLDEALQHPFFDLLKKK
Outline: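 25 nM Clk4 with 100 uM RS repeat peptide and 1 uM ATP (final) in Tris pH7.5, 10 mM MgCl2, 4.5 h at room temperature. Remaining ATP measured by Kinase-Glo luciferase luminescence.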

[26] = molecular target: Dual specificity protein kinase CLK4 (Homo sapiens) (UniProt Q9HAZ1); experiment: qHTS Assay for Inhibitors of CDC-like Kinase 4 (ADP-Glo Assay) (AID 1771); also: % is scaled to controls: 0 for no effect and ±100 for the full control effect; nearly all actives have a fitted effect of over 70% in size
Outline: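 Clk4 (25 nM) was incubated 1 hr at room temperature with 100 uM RS repeat peptide and 1 uM ATP in buffer with 2 mM MgCl2, 0.5 mM EGTA, 2.5 mM DTT. ADP formed was quantified by ADP-Glo luminescence.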

[27] = molecular target: Dual specificity protein kinase CLK4 (Homo sapiens) (UniProt Q9HAZ1); experiment: qHTS Assay for Inhibitors of CDC-like Kinase 4 (ADP-FP Assay) (AID 1795);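 also: recombinant human CLK4 phosphorylating RS repeat peptide at 1 µM ATP; % is scaled to controls: 0 for no effect and ±100 for the full control effect; nearly all actives have a fitted effect of over 60% in size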
Outline: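 Recombinant Clk4 (6.25 nM) phosphorylated 100 uM RS repeat peptide with 1 uM ATP in 25 mM Tris pH 7.5, 10 mM MgCl2, 0.5 mM EGTA, 2.5 mM DTT, 0.01% Triton X-100 for 1 h. ADP was detected by Transcreener ADP2 competitive fluorescence polarization after 30 min at room temperature.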

O=C1CC(c2ccccc2)Oc2ccccc21 (centres undefined)
inactive: Potency [1] | Potency [2] | Potency [3] | Potency [4]

O=C(Nc1ccccc1)c1ccccc1O
inactive: outcome [5] | activation [6] 2.18% | Potency [8] | outcome [9] | activation [11] 20.6% | max response [12] -0.0723% | Potency [13] | Potency [4] | max response [14] -1.47%
-6.49%: max response [7]
active: Potency [10] 15.4 µM

Cc1cc(/C=C/C#N)cc(C)c1Nc1ccnc(Nc2ccc(C#N)cc2)n1
active: Potency [15] 16.3 µM
inactive: Potency [16] | Potency [17]

COc1ccc(-n2c(=O)c(-c3cccs3)nc3cnc(N4CCN(C)CC4)nc32)cc1
inactive: Potency [18] > 11.4 µM | activity change, negative = inhibition [19] 8.48% | outcome [21] | Potency [22] > 9.22 µM | Potency [23] | outcome [24] | Potency [25] | Potency [26] | Potency [27] | Potency [3]
active: Potency [20] 2.51 µM

Reference: PubChem BioAssay (NCATS)
